PubChem BioAssay AID902 (National Center for Advancing Translational Sciences (NCATS), 2007)
The whole screen tested about 130,000 compounds, of which about 1,900 (1.5%) were called active. A call without a number means that no potency is given here. Another 5% or so got no clear call; they are omitted. Calls follow the shape of the dose curve; as a rule, active = well fitted cell-killing curve with a large enough effect; inconclusive = small, poorly fitted or top-dose-only effect; inactive = no such curve, though single readings can be large or run the other way. The sample as a whole holds a higher share of actives than the screen did.

Assay: qHTS Screen for Compounds that Selectively Target Cancer Cells with p53 Mutations: Cytotoxicity of p53ts Cells at the Nonpermissive Temperature; also: nearly all actives have a fitted effect of over 55% in size
Conditions: H1299-p53A138V viability at 39C, ATP luminescence, 24 h; series mostly up to 46.1 µM
Text: NIH Chemical Genomics Center [NCGC] NIH Molecular Libraries Screening Centers Network [MLSCN] MLSCN Grant: 1 X01 MH079844-01 Assay Submitter (PI): Dr. SUN, YI, University of Michigan NCGC Assay Overview: Synthetic Lethal Screen for Compounds to Kill Cancer Cells with p53 Mutation. Tumor suppressor gene p53 serves as a major cellular barrier against tumorigenesis. […] The goal of this screening is to identify small molecule probes that selectively kill cancer cells with mutations in p53. This screening was carried out using two lines of H1299 lung cancer cells. The H1299-p53 A138V line express a temperature sensitive p53 mutant (p53ts) in which the mutant p53 protein (A138V) is in the mutant confirmation when grown at 39C (the nonpermissive temperature) and in the wild type conformation when grown at 32C (the permissive temperature). A H1299-neo line (p53 null) grown at both 39C and 32C were used as counter-screens to filter out false positive associated with temperature shifting. The small molecular compounds that selectively target mutant p53-containing cancer cells were selected as candidate probes for further study. A cytotoxicity assay based on the measurement of ATP contents in cells was used in this screen. Concentration-responses of all the compounds in the library collection were determined in qHTS using the cell lines and temperature conditions as above.
NCGC Assay Protocol Summary: Both the H1299-p53A138V and H1299-neo cell lines were provided by Dr.Yi Sun, a PI at the University Michigan. The cells were maintained and cultured at 37C. The resuspended frozen cells were used to plate the cells in the 1536-well assay plates at a density of 600 cells per well in 5 ul medium. The assay plates with the cells were incubated at 37C for 16 to 30 hours before the experiments. The library compounds in DMSO solution were added to the cells in assay plates and incubated 24 hours at 39C (for mutant p53 conformation) or 32C (for normal p53 conformation as control). An ATP_lite assay kit (PerkinElmer) was used to determine the cell viability. Tomaxifen (100uM) was used as the positive control for cell killing. Data were normalized to the controls for basal activity (DMSO only) and 100% killing (100uM tamoxifen). AC50 values were determined from concentration-response data modeled with the standard Hill equation. P53 assay protocol: 1. Reagent; 5 uL H1299-p53A138V or H1299-neo cell cells/well 2. Time; overnight; 37C incubation 3. Compounds; 23 nL; 5.9 nM to 46 uM 4. Controls; 23 nL; Tamoxifen 100 uM 5. Time; 24 hr; 39C incubation 6. Reagent; 3 uL; ATP_Lite reagent 7. Time; 20 min; Room Temperature 8. Detection; Luminescence; Viewlux plate reader Keywords: p53, synthetic lethal, cancer, cell viability, cytotoxicity, H1299 cell line, luminescence, MLSMR, MLSCN, NIH Roadmap, qHTS, NCGC
Potency is read from the fitted curve at half-maximal effect.

| SMILES | Potency |
| --- | --- |
| CCN(C(=O)Cn1c(=O)nc(-c2ccccc2)c2cc(Cl)ccc21)c1cccc(C)c1 | 15.8 µM (active) |
| CCc1nn(CC(=O)Nc2cc(C)cc(C)c2)c(=O)c2cc3sccc3n12 | inactive |
| COC(=O)Cc1nc2ccccc2[nH]1 | inactive |
| Cc1ccc(C)c(S(=O)(=O)c2nnn3c2nc(N2CCOCC2)c2sccc23)c1 | inactive |
| COc1ccc(-n2cnc3cc(C(=O)NC4CCCC4)ccc32)cc1 | inactive |
| Fc1ccc2nc(N3CCCCC3)sc2c1 | inactive |
| CCCCOc1ccc(Cn2c(=O)oc3ccc(C)cc32)cc1OC | inactive |
| CCCCC(C(=O)OCC(=O)c1ccc(OC)cc1)N1C(=O)c2ccccc2C1=O (stereo unspecified) | inactive |
| CC1(C)N=C(SCc2ccccc2Cl)c2ccccc2N1 | inactive |
| CC1CCCN(S(=O)(=O)c2ccc3[nH]c(=O)cc(C(=O)NCCc4ccc(Cl)cc4)c3c2)C1 (stereo unspecified) | inactive |
| CC1CCN(S(=O)(=O)c2ccc3c(c2)N(CC(=O)NCCc2ccccc2)C(=O)CO3)CC1 | inactive |
| CCOC(=O)c1cccc(NC(=O)C(Cc2ccccc2)NS(=O)(=O)c2cccc3nsnc23)c1 (stereo unspecified) | inactive |
| Cc1ccccc1N1CC(c2nc3ccccc3[nH]2)CC1=O (stereo unspecified) | inactive |
| COC(=O)c1ccc2c(=O)n(CC3CCCO3)c(=S)[nH]c2c1 (stereo unspecified) | inactive |
| Cc1cc(C)c2c(n1)nn1c(N3CCOCC3)cc(C)nc21 | inactive |
| Cc1ccc(NC(=O)c2nc(S(=O)(=O)Cc3cccc(C)c3)ncc2Cl)cc1 | 10 µM (active) |
| Cc1ccccc1-n1c(C)cc(/C=C2\NC(=O)NC2=O)c1C | 8.91 µM (active) |
| Cc1oc2ccc(O)c(CN3CCCCC3)c2c1C(=O)Nc1cccc(C(F)(F)F)c1 | 12.6 µM (active) |
| CCC(CC)c1nnc(NS(=O)(=O)Cc2ccccc2)s1 | inactive |
| Cc1nn2c(=O)cc(COC(=O)c3cccc(NC(=O)COc4ccccc4Cl)c3)nc2s1 | 12.6 µM (active) |
| COc1ccccc1N1CCN(C(=O)CN(Cc2ccc(Cl)cc2)S(C)(=O)=O)CC1 | inactive |
| COc1ccc(Cl)cc1NC(=O)CCC(=O)c1ccc(C)cc1 | inactive |
| CCc1ccc(NC(=O)C2CCCN2S(=O)(=O)c2ccc3nc(-c4ccccc4)[nH]c3c2)cc1 (stereo unspecified) | inactive |
| O=C(Nc1ncccn1)c1cccs1 | inactive |
| O=C(CN1CCCCCC1)N1c2ccccc2Sc2ccc(C(F)(F)F)cc21 | inactive |
| Cc1cc(F)ccc1NS(=O)(=O)c1ccc(-n2cccn2)cc1 | inactive |

| SMILES | Potency |
| --- | --- |
| CC1=C(C(=O)N2CCN(c3cccc(C(F)(F)F)c3)CC2)C2(CCCCC2)OC1=O | inactive |
| c1ccc(-n2ncc3c2ncn2c(C4CCCCC4)nnc32)cc1 | inactive |
| CCN(CC)c1cc(NC2CCCCC2)c2c3c(onc13)-c1ccccc1C2=O | inactive |
| CC(C)c1ccc(C2CC(=O)N3CN(C4CCCCC4)CSC3=C2C#N)cc1 (stereo unspecified) | inactive |
| Oc1c(C(c2ccccn2)N2CCOCC2)ccc2cccnc12 (stereo unspecified) | 12.6 µM (active) |
| Cc1cccc(-n2ncc3c(N4CCc5ccccc54)ncnc32)c1 | inactive |
| Cc1ccc(CNC(=O)CN2CCN(Cc3ccc(Cl)cc3)C2=O)cc1 | inactive |
| Cc1ccc2c(c1)N(C(=O)CCC(=O)NCc1ccccc1F)CC(C)O2 (stereo unspecified) | inactive |
| Cc1ccc(Nc2ccc3cc(S(=O)(=O)N4CCCCC4)ccc3n2)cc1F | inactive |
| Cc1cccc(CSc2nc3ccncc3n2CC(=O)N(C)C2CCCCC2)c1 | inactive |
| CCOc1ccc(/C(O)=C2/C(=O)C(=O)N(Cc3cccnc3)C2c2ccc(N(C)C)cc2)c(C)c1 (stereo unspecified) | inactive |
| COc1cccc(C(=O)N(Cc2cccc(Cl)c2)Cc2ccco2)c1 | inactive |
| CCOc1ccc(-n2c(C)nc3c(cnn3-c3ccc(C)cc3)c2=O)cc1 | inactive |
| Fc1ccc(C(Nc2ccc(Cl)c(C(F)(F)F)c2)c2nnc(-c3ccccc3)o2)cc1 (stereo unspecified) | inactive |
| Cc1oc(C)c2c(=O)cc(-c3ccc4c(c3)OCO4)cc(OC(=O)c3ccc(Cl)cc3)c12 | inactive |
| Cc1cc(/C=N/n2cnnc2)c(C)n1-c1cccc(C(=O)O)c1 | inactive |
| COc1ccc(N2CCN(C3=NS(=O)(=O)C(c4cccc(Br)c4)=C3C)CC2)cc1 | inactive |
| O=C(COc1ccccc1)NCCc1nc2ccccc2[nH]1 | inactive |
| COc1cc(CNCCSc2nnnn2C)ccc1OCc1c(F)cccc1Cl | inactive |
| O=C(Nc1ccc(NC(=O)c2cccs2)cn1)c1ccco1 | 10 µM (active) |
| Cc1ccc(O)c(NC(=O)c2cc(-c3ccc(F)cc3)no2)c1 | inactive |
| Cc1ccc2nc(-c3ccc(O)cc3)c(Nc3ccc4c(c3)OCO4)n2c1 | inactive |
| COc1ccc2nc(Nc3nc4cc5c(cc4s3)OCCO5)sc2c1 | inactive |
| CCCc1nnc(NC(=O)c2cc(OC)cc(OC)c2)s1 | inactive |
| COc1ccccc1-c1cc(C(F)(F)F)nc(S(=O)(=O)CCCC(=O)Nc2ccc(F)cc2F)n1 | inactive |
| Cc1cccc(-c2nc(SCC(=O)Nc3cc(C)on3)c3c(=O)n(C)c(=O)n(C)c3n2)c1 | inactive |

| SMILES | Potency |
| --- | --- |
| Cc1cccc2nc(-c3ccc(Cl)s3)c(Nc3ccc4c(c3)OCCO4)n12 | inactive |
| Cc1ccsc1C(=O)OCC(=O)c1cc2ccccc2o1 | inactive |
| Cc1nn2c3cc(N4CCOCC4)ccc3nc2c2ccccc12 | 2 µM (active) |
| COC(=O)c1sc(NC(=O)c2ccc(OC)cc2OC)nc1C | 0.316 µM (active) |
| COc1ccc(-n2ncc3c(N4CCCc5ccccc54)ncnc32)cc1 | 10 µM (active) |
| CCn1nc(C(=O)OCC(=O)N2c3ccccc3CC2C)c2ccccc2c1=O (stereo unspecified) | inactive |
| CCOc1cc(C(=O)Nc2ncccn2)cc(OCC)c1OCC | inactive |
| C=CC(=O)c1ccc2ccccc2c1 | 10 µM (active) |
| COc1ccccc1C(=O)Nc1c(C(=O)Nc2ccc(C)cc2)oc2ccccc12 | inactive |
| COc1ccc(-c2nc(-c3ccccc3)no2)c(OC)c1 | 6.31 µM (active) |
| Cc1nc2ccccc2n1C(=O)N1CCOCC1 | inactive |
| COc1ccccc1-n1nnnc1S(=O)(=O)Cc1ccc(Cl)cc1 | 6.31 µM (active) |
| CCN(CCCNC(=O)CSc1cc(=O)n(C)c2cc(Cl)ccc12)c1cccc(C)c1 | inactive |
| CCOC(=O)c1c(S(=O)(=O)N2CCC(C(=O)NCc3ccccc3OC)CC2)c(C)n(C)c1C | inactive |
| COc1cccc(-c2n[nH]c3c2C(c2cccc(O)c2)N(C)C3=O)c1 (stereo unspecified) | inactive |
| CCOc1ccc(OCC)c(NS(=O)(=O)c2ccc3[nH]c(=O)ccc3c2)c1 | inactive |
| Cc1cccc(NC(=O)CSc2ncc(-c3ccccc3)[nH]2)c1C | inactive |
| CCCCN(CC)CCCNC(=O)Cn1ncc2c([nH]c3ccc(C)cc32)c1=O | inactive |
| c1c2c(cc3sc(N4CCCCC4)nc13)OCCO2 | 2 µM (active) |
| COc1ccc(Cn2c(C(=O)O)c(CNCCc3cccs3)c3ccc(OC)cc32)cc1 | inactive |
| N#C/C(=C(/O)COC(=O)COc1ccc(Cl)cc1)c1nc2ccccc2[nH]1 | 20 µM (active) |
| Cc1nc2sc(C(c3ccco3)N3CCOCC3)c(O)n2n1 (stereo unspecified) | inactive |
| c1ccc(Nc2nc(-c3ccncc3)cs2)nc1 | inactive |
| Cc1nc(-c2ccc(NC(=O)c3cccs3)cc2)cs1 | 2.51 µM (active) |
| Oc1c(C(c2ccccc2Cl)N2CCOCC2)sc2nc(-c3ccco3)nn12 (stereo unspecified) | inactive |
| CCN(C(=O)Cn1cnc2sc(C)c(S(=O)(=O)N3CCN(c4ncccn4)CC3)c2c1=O)c1ccccc1F | inactive |

| SMILES | Potency |
| --- | --- |
| CCOC(=O)c1c(S(=O)(=O)N2CCCC(C(=O)NCc3ccc(F)cc3)C2)c(C)n(CC)c1C (stereo unspecified) | inactive |
| Cc1ccccc1-c1nc(CS(=O)(=O)CC(=O)NC(C)c2ccccc2)c(C)o1 (stereo unspecified) | inactive |
| Cc1ccc(CCNC(=O)c2ccc3c(c2)N(Cc2cc(C)ccc2C)C(=O)c2ccccc2S3=O)cc1 (stereo unspecified) | inactive |
| CN1CCCC1CCO[C@@](C)(c1ccccc1)c1ccc(Cl)cc1 (stereo partly specified) | inactive |
| CC(C)(C)NC(=O)CSc1nc(-c2ccc(F)cc2)cc(C(F)(F)F)n1 | inactive |
| Clc1ccccc1CSc1nncn2c1cc1occc12 | inactive |
| CCCN(CCC)C(=O)Cn1c(=O)n(-c2ccc(Cl)cc2)c(=O)c2c3c(sc21)CCCCC3 | inactive |
| COc1ccccc1Nc1c2c(nc3ccc(NC(=O)/C=C/c4cc(OC)c(OC)c(OC)c4)cc13)CCCC2 | 15.8 µM (active) |
| O=C(CCS(=O)(=O)c1ccccc1)N(Cc1cccnc1)c1nc2c(F)cccc2s1 | 31.6 µM (active) |
| COc1ccc(CNC(=O)c2ccc3c(O)c(S(=O)(=O)c4ccccc4)c(=O)[nH]c3c2)cc1 | inactive |
| Cc1c(NC(=O)C(C)(C)C)cccc1-c1nc2ccccc2s1 | 15.8 µM (active) |
| COc1ccccc1CNC(=O)CCCn1c(=O)c2ccccc2n(CC(=O)Nc2ccc(C)cc2Cl)c1=O | inactive |
| COc1c2c(cc3occ(-c4ccc5c(c4)OCO5)c(=O)c13)OC(C)(C)C=C2 | 10 µM (active) |
| O=C(c1cccc(Cl)c1)N1CCN(CCc2ccncc2)CC1 | inactive |
| CCN(CC)C(=O)CSc1ncnc2c1cnn2-c1ccccc1 | inactive |
| O=C(Nc1cc(-c2nc3ccccc3o2)ccc1Cl)c1cc([N+](=O)[O-])ccc1N1CCOCC1 | inactive |
| O=C(CSc1nccn1Cc1ccc(F)cc1)NCc1ccccc1 | inactive |
| COc1ccc(C)cc1NC(=O)CCc1c(C)nn(-c2ccc(N3CCOCC3)nn2)c1C | inactive |
| COc1cccc(-n2cc(C(=O)NCc3cccc(Cl)c3)c3ccccc3c2=O)c1 | inactive |
| Cc1cccc(N2CCN(C(=O)c3oc(=O)c4ccccc4c3-c3ccccc3)CC2)c1C | inactive |
| CCS(=O)(=O)c1ncc(N(Cc2ccc(F)cc2)Cc2ccco2)c(C(=O)Nc2cc(C)ccc2C)n1 | inactive |
| Cc1ccc2c(=O)c(C(=O)c3cccc(Cl)c3)cn(CC(=O)NCc3ccccc3)c2n1 | inactive |
| Cc1ccc(C(=O)Nc2ccc(OCc3cc(=O)n4c5c(sc4n3)CCCC5)cc2)cc1 | inactive |
